Hit rate of the full screen: of about 420,000 compounds, about 64,000 (15%) were called active. About 27% were inconclusive and are not listed. Calls follow the shape of the dose curve; as a rule, active = well fitted inhibition curve with a large enough effect; inconclusive = small, poorly fitted or top-dose-only effect; inactive = flat fitted curve, though single readings scatter. These entries were drawn from the full list. A call without a number means that no potency is given here.
Potency is read from the fitted curve at half-maximal effect.

A short description of this assay: qHTS for Inhibitors of human tyrosyl-DNA phosphodiesterase 1 (TDP1): qHTS in cells in absence of CPT. Also: nearly all actives have a fitted effect of over 55% in size. As to conditions: DT40 Tdp1-/- hTDP1 cells, no CPT, ATP luminescence, 48 h; activity change, negative = growth inhibition: at 46.2 µM (top of the series). The method, boiled down:
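Readout: luminescence from CellTiter-Glo after 30 min in the dark at RT. Cells: DT40 Tdp1-/- with stable hTDP1, 400/well. Exposure: compounds alone, ≥48 hr, 37 °C.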
(In general: Quantitative high-throughput screening tests each substance at several concentrations.)
Turning to `CC(=O)Nc1ccc(N2C(=O)CC(Sc3nccc(C)n3)C2=O)cc1` (configuration not stated), the Potency result was “inactive”. As to `CN(CCO)Cc1csc2ccc(Br)cc12`, the Potency result is “inactive”. In the case of `CCn1nccc1C(=O)Nc1ccc(Cl)c(Cl)c1` it was “inactive”; in that of `CC(=O)Nc1ccc(S(=O)(=O)N2CCN(CCCOc3cc(C)ccc3C)CC2)cc1`, 18.4 µM (active); in that of `COc1ccc(CCNC(=O)CN(c2ccccc2)S(C)(=O)=O)cc1`, “inactive”. In the case of `N#Cc1c(C(F)(F)F)cc(-c2ccccc2)nc1SCC(=O)N1CCOCC1` it was “inactive”; in that of `CCOC(=O)c1c(C)oc(C)c(C(=O)OCC)c1=O`, “inactive”. Turning to `CCN(CC(=O)Nc1c(F)cccc1F)C(=O)c1ccc(S(=O)(=O)N2CCCCC2)cc1`, the Potency entry is “inactive”. Then `CCCCN1C(=O)C(CC(=O)NCc2cccs2)CC(C(=O)N2CCCCCC2)=C1C` (configuration not stated), with “inactive”. Take `Cc1cccc(NC(=O)N(Cc2cc3cc(C)cc(C)c3[nH]c2=O)CC2COCCO2)c1` (configuration not stated): the Potency is 16.4 µM (active). In the case of `CN(C)/C(=N\OC(=O)c1ccccc1)c1nonc1N` it was “inactive”; in that of `Cc1ccc(S(=O)(=O)c2c[nH]c3ccc(Cl)cc3c2=O)cc1`, “inactive”; in that of `O=C1CSC(c2ccc(Cl)cc2)N1` (configuration not stated), “inactive”. Consider `C[C@H](NC(=O)CC[C@H]1O[C@@H](n2ccc(=O)[nH]c2=O)[C@H](O)[C@@H]1O)c1cccc2ccccc12`, for which the Potency result is “inactive”. `COc1ccc(CNC(=O)c2ccc(Br)s2)cc1OC`: the Potency entry was “inactive”. In the case of `O=C(Nc1ccc(N2CCN(C(=O)c3cccs3)CC2)cc1)c1cccnc1Cl` it was “inactive”; in that of `COc1ccc(C(CNC(=O)CSc2ccccc2)N2CCOCC2)cc1` (configuration not stated), “inactive”; in that of `CCn1c2c(c(=O)n3ncc(C(=O)N4CCN(c5ccccc5)CC4)c13)CN(Cc1ccc(OC)cc1)CC2`, 16.4 µM (active). As to `CCOC(=O)c1cccc(NC(=O)CN2C(=O)C3CC=CCC3C2=O)c1` (configuration not stated), the Potency result was “inactive”. Then `N#CCCn1cnc2ccccc21`, with “inactive”; and `O=C(CNCCC1=CCCCC1)Nc1ccccc1N1CCCCCC1`, with 23.1 µM (active); and `COc1cccc(CNC(=O)c2nnn(CC(=O)Nc3cc(Cl)ccc3C)c2N)c1`, with “inactive”. In the case of `Cc1ccc(N2CC(C(=O)Nc3cc(Cl)ccc3-n3cncn3)CC2=O)cc1` (configuration not stated) it was “inactive”; in that of `O=C(Cc1cccs1)NCc1cccc(C(F)(F)F)c1`, “inactive”; in that of `O=C(NCc1nnc(SCC(=O)N2CCCc3ccccc32)o1)c1ccccc1F`, “inactive”. In the case of `O=C(O)C1CCC(CNS(=O)(=O)c2ccc(Br)cc2)CC1` (configuration not stated) it was “inactive”; in that of `CNC(=O)CN1C(=O)c2cccnc2Sc2ccccc21`, “inactive”; in that of `Cc1ccc(Nc2nc(N)nc(CN3CCN(Cc4ccccc4)CC3)n2)cc1Cl`, 16.4 µM (active). As for `Cc1cc(NC(=O)CN2C(=O)NC(C)(CCc3ccccc3)C2=O)no1` (configuration not stated), the Potency result is “inactive”. Then `CN(Cc1ccccc1)c1ccc(/C=C/c2ccnc3ccccc23)cc1`, with 12.6 µM (active); and `Cc1oc(-c2ccccc2Cl)[n+]([O-])c1C`, with 23.1 µM (active). Take `CCCc1c2oc(C(=O)O)cc(=O)c2cc2c(=O)cc(C(=O)O)n(CC)c12`: the Potency result was “inactive”.

Consider `CN(C)/C=C(/C(=O)c1ccc(Cl)cc1)S(=O)(=O)c1ccccc1`, for which the Potency result was “inactive”. For the compound `COc1ccc(Cn2ccnc2SCC(=O)NCc2ccco2)cc1`, the Potency result is “inactive”. Regarding `CS(=O)(=O)N(CC(=O)N1CCc2ccccc2C1)c1ccc(Br)cc1`, the Potency entry was “inactive”. In the case of `CCOc1ccc(/C=N/Nc2nncc(-c3ccccc3)n2)cc1OC` it was 14.6 µM (active); in that of `Cc1cc(C)c(C)c(S(=O)(=O)Nc2cccnc2)c1C`, “inactive”; in that of `COc1ccc(NC(=O)C2Cc3c(-c4ccc(Cl)cc4)ccnc3O2)cc1` (configuration not stated), 13 µM (active). In the case of `O=C1CCCCC1C(=O)c1ccccc1` (configuration not stated) it was “inactive”. In the case of `CCCCN(CC(=O)NC(C)(C)C)C(=O)C(=O)Nc1ccc2c(c1)OCCO2` it was “inactive”; in that of `Cc1oc(C)c(C(=O)NCCCC(=O)O)c1C(=O)NCCCC(=O)O`, “inactive”. Regarding `CC(=O)Nc1ccc(S(=O)(=O)NCC2CCC(C(=O)NCCc3ccccc3)CC2)cc1` (configuration not stated), the Potency entry is “inactive”. Then `CCN1C(=O)[C@H]2[C@@H](c3ccccc3)N[C@]3(CCCN(Cc4ccc(C)cc4)C3=O)[C@H]2C1=O`, with “inactive”. Take `Nc1ncnc2c1ncn2[C@@H]1O[C@H](C(=O)N2CCCN(Cc3ccccc3F)CC2)[C@@H](O)[C@H]1O`: the Potency result was “inactive”.

Consider `COC(=O)[C@]12CCCCC=C1N(CCC1=CCCCC1)C(=O)[C@H](CC(=O)NCC1CCCCC1)C2`, for which the Potency is 23.1 µM (active). On to `Cc1ccc(-n2nc3ccc(NC(=O)/C=C/c4ccco4)cc3n2)cc1C`, for which the Potency was 18.4 µM (active). In the case of `COc1ccc(CNc2nc3c(c(=O)[nH]c(=O)n3C)n2Cc2ccccc2)cc1` it was “inactive”; in that of `COc1cc(OC)cc(-c2nc3nc(C)c(CCC(=O)Nc4ccc(C)cc4)c(C)n3n2)c1`, “inactive”; in that of `O=C(CSc1nc2ccccc2s1)Nc1ccc(C(=O)O)cc1`, “inactive”.

For `COCC1CCN(C(=O)CCc2nnc(C3(c4ccc(Cl)cc4)CCC3)o2)C1` (configuration not stated), the Potency result is “inactive”.

Turning to `CCC(=O)NCc1cc(-c2nn(C)c(=O)c3ccccc23)ccc1OC`, the Potency result was “inactive”. Then `Cc1cc(-c2n[nH]c(=S)n2/N=C/c2ccco2)n[nH]1`, with “inactive”; and `CCC(C)[C@H](NC(=O)N1CCn2c1nc1ccccc12)C(=O)NCc1ccc(OC)cc1` (some centres not stated), with 16.4 µM (active); and `OCCN1CCN(c2nnc(-c3ccccc3)c3ccccc23)CC1`, with “inactive”. Then `COCCSc1nnc(NC(=O)c2cc(OC)c(OC)cc2[N+](=O)[O-])s1`, with “inactive”; and `CCc1nnc(NS(=O)(=O)c2ccc(NS(=O)(=O)c3ccccc3)cc2)s1`, with “inactive”. Then `COc1ccc(NC(=O)CN2C(=O)NC(C)(c3ccccc3)C2=O)cn1` (configuration not stated), with “inactive”.

These data come from PubChem BioAssay AID686978 (National Center for Advancing Translational Sciences (NCATS), 2013).
